From publication PMC3218832

biological target: T1, C-Rel subunit;p52 subunit (Homo sapiens;Homo sapiens, UniProt Q04864;Q00653 1-285;4-332); experiment: protein binding microarray; high values mean tight binding; conditions: dsDNA, one strand shown
T1 sequence 1: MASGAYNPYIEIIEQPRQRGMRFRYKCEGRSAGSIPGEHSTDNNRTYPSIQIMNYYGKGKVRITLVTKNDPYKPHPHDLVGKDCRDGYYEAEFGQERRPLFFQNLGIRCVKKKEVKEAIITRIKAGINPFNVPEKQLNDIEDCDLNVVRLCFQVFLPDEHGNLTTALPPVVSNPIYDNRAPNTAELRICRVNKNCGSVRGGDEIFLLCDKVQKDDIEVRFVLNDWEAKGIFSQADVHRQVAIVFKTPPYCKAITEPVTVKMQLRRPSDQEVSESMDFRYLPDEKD
T1 sequence 2: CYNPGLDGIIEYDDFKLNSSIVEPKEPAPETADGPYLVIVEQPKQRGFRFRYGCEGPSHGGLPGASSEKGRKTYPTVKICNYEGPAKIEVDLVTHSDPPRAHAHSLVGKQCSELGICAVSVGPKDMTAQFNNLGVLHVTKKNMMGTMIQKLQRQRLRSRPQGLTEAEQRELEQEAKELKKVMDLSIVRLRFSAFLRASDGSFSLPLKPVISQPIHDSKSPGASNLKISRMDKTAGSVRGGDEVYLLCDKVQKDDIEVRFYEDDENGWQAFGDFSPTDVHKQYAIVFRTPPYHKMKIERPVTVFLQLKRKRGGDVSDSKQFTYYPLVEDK

Row | Sequence | binding signal
1 | CAGGATCCCCT | 0.975 z-score
2 | AGATTTATCCC | -0.0889 z-score
3 | CAGTAATTCCC | 1.05 z-score
4 | GGAGGTACCCT | 0.0544 z-score
5 | GAGAACTTCCT | -0.645 z-score
6 | CGAAGCATCCT | -1 z-score
7 | CAGGACTTCCT | -0.475 z-score
8 | GGAGTAATCCC | 0.0188 z-score
9 | AGGGGATCCCT | 2.29 z-score
10 | CGAATATTCCC | 0.858 z-score
11 | GGATTCATCCT | -0.792 z-score
12 | GAAGTGCTCCT | -1 z-score
13 | AGGTAGGCCCT | -0.598 z-score
14 | CAAAGTCCCCT | 1.57 z-score
15 | CGAAGGACCCT | -0.87 z-score
16 | AGAGACACCCC | -0.484 z-score
17 | GGAGACTTCCC | 0.286 z-score
18 | GGGGACACCCC | 2.35 z-score
19 | AGAGTATTCCC | 0.396 z-score

Row | Sequence | binding signal
20 | CAAGGGGTCCT | -0.486 z-score
21 | AGGTGTCCCCC | 1.02 z-score
22 | AAGTAGTCCCC | 0.58 z-score
23 | GAGATTTTCCT | 0.077 z-score
24 | GAAGGAACCCT | -0.694 z-score
25 | AGGAATGCCCT | 0.0938 z-score
26 | CAGTTACTCCT | -0.871 z-score
27 | GAATGTTTCCC | 0.614 z-score
28 | CAAGAGATCCT | -1.16 z-score
29 | AGAATTTCCCC | 2.29 z-score
30 | CGGGTATTCCT | 1.22 z-score
31 | CAGTGAGTCCC | 0 z-score
32 | CAGAATACCCT | 0.421 z-score
33 | AAAAAGCCCCC | 2.22 z-score
34 | GGAAGAACCCC | 0.755 z-score
35 | GGAATACTCCC | 0.199 z-score
36 | CAGGGCCTCCC | -0.502 z-score
37 | AAGATTTCCCC | 2.03 z-score
38 | CAAAGTTTCCT | -0.21 z-score
